The record followed here is PubChem BioAssay AID720554 (ICCB-Longwood Screening Facility, Harvard Medical School, 2013).

Hit rate of the full screen: of about 12,000 compounds, about 45 (0.4%) were called active. Cut-off read from the data, not from the text of the source: active = inhibition mostly above about 83% (no sharp cut-off); inactive = mostly below about 52%. Only a selection was taken, and actives are over-represented in it overall.

Assay [1] can be described thus: BmaI1 acyl-homoserine lactone synthase inhibition – biochemical, fluorescence intensity, with counterscreen (AID 720554). Particulars: BmaI1 enzyme assay, measured here: counterscreen fluorescence % control, concentration not given here. Background: A counterscreen serves to expose hits that act by an unwanted route or on another target.
For assay [2], the system named is acyl-homoserine lactone synthase BmaI1 (Burkholderia mallei ATCC 23344). Described as above. Particulars: BmaI1 enzyme assay, stronger effect = higher value, concentration not given here.

What is called inhibition is the drop in the measured response relative to a control, in per cent.

Regarding `Cn1c(=S)[nH]c2ccccc21`, the inhibition in assay [1] is 5%; in assay [2], 51.5% (inactive).
The corresponding values for `CC(=O)NCc1ccc(-c2csc(N)n2)o1` are 17.5% and 92.5% (active).
The corresponding values for `Cc1cc(C)nc(SC2=C(N3CCC(C)CC3)C(=O)N(Cc3ccccc3)C2=O)n1` are 4.5% and 14% (inactive).
The corresponding values for `Cc1cccc(OCc2nnc3n2-c2ccccc2SC3)c1` are -6.5% and -1.5% (inactive).
With `FC(F)Oc1ccc(NC(=S)NNc2ccc(Cl)nn2)cc1`, the inhibition in assay [1] was 28%; in assay [2] it was 104% (active).
The corresponding values for `COc1ccc2nc(NC(=O)c3ccco3)sc2c1` are 14.5% and 19% (inactive).
The corresponding values for `Cc1nc2ccc(NC(=O)C3CCCC3)cc2s1` are 12.5% and 14% (inactive).
The corresponding values for `Oc1c(C(Nc2ccccn2)c2cccnc2)ccc2cccnc12` (configuration not stated) are -15% and 14% (inactive).
Consider `COC(=O)c1cnc(N)s1`, for which the inhibition in assay [1] was 5%; in assay [2], 17% (inactive).
The corresponding values for `c1coc(-c2nnc(-c3ccco3)nn2)c1` are 34% and 0% (inactive).
The corresponding values for `Oc1cc2c(cc1C(c1ccc(C(F)(F)F)cc1)N1CCN(c3ccccc3)CC1)OCO2` (configuration not stated) are 5% and 5.5% (inactive).
The corresponding values for `CCN(C(=O)CSc1nnc(-c2ccccc2)c(-c2ccccc2)n1)C1CCS(=O)(=O)C1` (configuration not stated) are -2.5% and 6% (inactive).
For `COc1cccc(Nc2nnc(SCC(=O)c3cc(C)n(C)c3C)s2)c1`, the inhibition is 9% in assay [1] and 20% (inactive) in assay [2].
As to `O=S(=O)(c1ccc(N=C=S)cc1)N1CCOCC1`, the inhibition was -3% in assay [1] and 13% (inactive) in assay [2].
The corresponding values for `COC(=O)C1=C(C)NC(C)=C(C(=O)OC)C1C(=O)OCC(=O)Nc1cccc2nsnc12` are -2% and -15% (inactive).
The corresponding values for `Cc1ccccc1N1C(=O)C=CC1=O` are 4% and 82% (active).
The corresponding values for `O=S(=O)(NNC1=NCCCCC1)c1ccccc1` are 28.5% and 63.5% (inactive).
With `COc1cc2c(cc1NC(=O)C(C)Sc1nncn1C)oc1ccccc12` (configuration not stated), the inhibition in assay [1] is -6.5%; in assay [2] it was 16.5% (inactive).
On to `O=C(CN1CCN(S(=O)(=O)Cc2ccccc2)CC1)Nc1ccc2[nH]c(=O)[nH]c2c1`, for which the inhibition in assay [1] was 15.5%; in assay [2], 35.5% (inactive).
For the compound `CN(C)S(=O)(=O)c1cccc(COC(=O)c2cn(-c3ccccc3)nc2-c2cccs2)c1`, the inhibition in assay [1] was -2.5%; in assay [2], 8.5% (inactive).
The corresponding values for `Cc1ccc2nc(N3CCCC3)nc(-c3ccccc3)c2c1` are 2.5% and 3% (inactive).
Consider `CCN(CC)c1ccc(N=CN2CCOCC2)cc1`, for which the inhibition was -31% in assay [1] and 53% (inactive) in assay [2].
As for `CCOC(=O)C(Sc1n[nH]c(N)n1)c1ccccc1` (configuration not stated), the values for the inhibition in assay [1] and in assay [2] were 13.5% and 15.5% (inactive), respectively.
The corresponding values for `CC1Sc2ccc(C(=O)Oc3ccc4c(c3)OCO4)cc2NC1=O` (configuration not stated) are 2% and 35.5% (inactive).
The corresponding values for `CNC(=O)NC(=O)C(C)N1CCc2ccccc2C1` (configuration not stated) are -2.5% and 2.5% (inactive).
With `O=C(Nc1ccc(N2CCCCCC2)cc1)c1ccncc1`, the inhibition in assay [1] was 26.5%; in assay [2], 62% (inactive).
The corresponding values for `NC(=S)Cc1nc2ccccc2[nH]1` are 27% and 98% (active).
Take `Cc1csc(SCC(=O)c2ccc(S(=O)(=O)N3CCCCC3)cc2)n1`: the inhibition in assay [1] was 21.5%; in assay [2], 58.5% (inactive).
`FC(F)n1c(=S)[nH]c2ccccc21`: the inhibition in assay [1] is 0.5%; in assay [2] it was 13.5% (inactive).
The corresponding values for `Nc1nc(N)c2nc(-c3ccccc3)c(N)nc2n1` are 21% and 5% (inactive).
`COC(=O)c1c(C)[nH]c(=O)[nH]c1=S`: the inhibition in assay [1] was 1.5%; in assay [2], -6.5% (inactive).
The corresponding values for `O=c1[nH]nc(-c2ccco2)o1` are -7% and 96% (active).
The corresponding values for `CC(=O)NS(=O)(=O)c1ccc(N)cc1` are 9.5% and -0.5% (inactive).
Take `Cn1c(-c2ccco2)n[nH]c1=S`: the inhibition in assay [1] is 80%; in assay [2], 96.5% (inactive).
The corresponding values for `CC(=O)Nc1ccc(/C=N/n2cc(-c3ccccc3)[nH]c2=S)cc1` are 13.5% and 90% (active).
Consider `Cc1ccc(NC(=O)Nc2ccc3c(c2)C(=O)NC3=O)cc1`, for which the figures for the inhibition in assay [1] and in assay [2] were 14% and 9% (inactive), respectively.
With `NS(=O)(=O)c1cc(C(=O)O)cs1`, the inhibition in assay [1] is -4.5%; in assay [2] it was 3% (inactive).
Turning to `Nc1nnc(-c2cccs2)c(=O)n1N`, the inhibition in assay [1] was 70.5%; in assay [2], 20% (inactive).
The corresponding values for `Cc1csc(Cc2nc3ccccc3n2C)n1` are 8% and 16% (inactive).
The corresponding values for `COc1ccc(COC(=O)c2cc(O)c3ccccc3c2O)cc1F` are 19.5% and 84.5% (active).
The corresponding values for `NC(=O)c1ccc(-c2ccccc2)o1` are 40% and 20% (inactive).
Consider `CC1Cc2ccccc2N1CC(=O)NCc1ccc2c(c1)OCO2` (configuration not stated), for which the inhibition is -28% in assay [1] and 48% (inactive) in assay [2].
The corresponding values for `O=C(CCc1nc2ccccc2o1)Nc1cccc(-n2cnnn2)c1` are 6.5% and 16.5% (inactive).
As to `Cc1ccccc1-n1cc[nH]c1=S`, the inhibition was 4.5% in assay [1] and 23.5% (inactive) in assay [2].
The corresponding values for `O=C(OC(c1ccccc1)c1ccccc1)c1ccncc1` are 14% and 14% (inactive).
The corresponding values for `O=C(c1cc(-c2ccccc2)nn1-c1ccccc1)N(C1CC1)C1CCS(=O)(=O)C1` (configuration not stated) are 2% and 7% (inactive).
As for `O=C(OCC(=O)N1CCC(Cc2ccccc2)CC1)c1ccc(O)cc1`, the inhibition in assay [1] is -7.5%; in assay [2] it was 2.5% (inactive).
The corresponding values for `COc1ccccc1C(=O)NC(=O)CSc1cccc[n+]1[O-]` are 10% and 16.5% (inactive).
With `c1ccc(NNC2=NCCCCC2)nc1`, the figures for the inhibition in assay [1] and in assay [2] were 4.5% and 85% (active), respectively.
Take `CN(CC(=O)Nc1ccc(Cl)cc1)C(=O)c1ccc(OC(F)F)cc1`: the inhibition in assay [1] is 17%; in assay [2] it was 13% (inactive).
As for `Cc1cc(C(=O)Cn2cc(C(F)(F)F)ccc2=O)c(C)n1Cc1ccco1`, the inhibition in assay [1] was 1%; in assay [2], 3% (inactive).
The corresponding values for `CCn1c(CCC(=O)N2CCN(c3ccccn3)CC2)nc2cc(S(N)(=O)=O)ccc21` are -0.5% and 98% (active).
The corresponding values for `COc1ccc2c(Cl)c(-c3nnc4n3CCC4)sc2c1` are -3.5% and 6.5% (inactive).
The corresponding values for `Cc1ccc(-c2csc(NC(=O)C3(c4ccccc4)CC3)n2)s1` are 20% and 20% (inactive).
Turning to `COc1cc(C(=O)CSc2cccc[n+]2[O-])cc(OC)c1OC`, the inhibition in assay [1] was 6.5%; in assay [2], 87% (active).
With `COC(=O)C1=NC=CN2CCS(=O)(=O)N=C12`, the inhibition in assay [1] is 9.5%; in assay [2] it was 7% (inactive).
